PREPL inh = human PREPL enzyme inhibition. actives 0.68% (n = 320,000). AID 2751. recombinant PREPL, fluorescence polarization activity-based probe. Q4J6C6. inhibition, % at 5.96 µM
Target sequence (Q4J6C6 whole entry, looked up): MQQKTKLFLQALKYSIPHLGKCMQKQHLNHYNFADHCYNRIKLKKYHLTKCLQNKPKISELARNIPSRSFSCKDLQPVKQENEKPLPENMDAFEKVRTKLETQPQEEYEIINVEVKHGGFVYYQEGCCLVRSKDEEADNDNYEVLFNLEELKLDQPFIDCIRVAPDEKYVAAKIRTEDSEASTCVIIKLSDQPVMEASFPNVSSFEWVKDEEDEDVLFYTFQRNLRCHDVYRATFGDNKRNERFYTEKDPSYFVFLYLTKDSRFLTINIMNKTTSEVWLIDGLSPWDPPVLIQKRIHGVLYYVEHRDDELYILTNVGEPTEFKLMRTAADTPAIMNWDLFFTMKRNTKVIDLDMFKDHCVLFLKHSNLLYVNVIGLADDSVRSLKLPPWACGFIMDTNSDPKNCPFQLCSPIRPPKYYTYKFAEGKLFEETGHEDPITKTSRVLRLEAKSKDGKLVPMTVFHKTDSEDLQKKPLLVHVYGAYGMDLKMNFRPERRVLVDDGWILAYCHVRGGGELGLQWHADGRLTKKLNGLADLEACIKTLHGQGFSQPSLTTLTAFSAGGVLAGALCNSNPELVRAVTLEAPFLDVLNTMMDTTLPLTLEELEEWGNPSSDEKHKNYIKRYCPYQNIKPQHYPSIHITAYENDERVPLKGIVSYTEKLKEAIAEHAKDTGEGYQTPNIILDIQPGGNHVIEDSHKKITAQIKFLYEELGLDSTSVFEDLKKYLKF
FID counter = fluorescent intercalator displacement, NS3 helicase counter-screen; DNA fluorescent intercalator displacement, fluorescence; inhibition, % at 7.9 µM; actives 0.17% (n = 290,000); AID 1845; in the data active = inhibition above about 37%;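 also: higher means more ethidium bromide displaced from hairpin DNA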
UBC13 polyUb = human UBC13 polyubiquitination inhibition; UBC13 polyubiquitin chain formation, TR-FRET; inhibition, % at 20 µM; actives 0.47% (n = 330,000); in the data active = inhibition above about 45%, passing the limit was not always enough
RAD52 inh = blocks human RAD52 DNA annealing; P43351; inhibition, % at 18.7 µM; recombinant RAD52 DNA annealing, FRET fluorescence; actives 0.46% (n = 360,000);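 active = every replicate showing at least 50% inhibition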
beta cell repl = induces beta-cell replication in MIN6 cells; proliferation, % at 10 µM; actives 0.29% (n = 330,000); MIN6 cells proliferation, ATPlite luminescence, 48 h; cells starved in 0.2% serum; 100% = growth in 10% serum; AID 2380;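 active = compounds whose signal lies at least 3.5 SD above the mean of all wells on their plate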
RAD54 branch = inhibitors of human RAD54 branch migration; Q92698; RAD54 Holliday junction branch migration, FAM/BHQ fluorescence; inhibition, % at 10.4 µM; actives 0.14% (n = 360,000); AID 602329;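 active = mean normalized replicate activity at least 40 and at least half of replicates scoring 40 or more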;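 also: inhibitors cause a drop in the FAM fluorescence signal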
PREPL confirm = human PREPL inhibition, confirmation. shares compounds with PREPL inh. AID 2803. recombinant PREPL, fluorescence polarization activity probe. inhibition, % at 5.96 µM. actives 67% (n = 2,000)
A number is an active result; . = inactive; / = no result given. Only some compounds are listed: those with a hit (about 1.3% of all), similar ones and a draw of the others. Rule as the data show it, unless noted: active = inhibition above about 43%; inactive = the rest.

SMILES | PREPL inh | FID counter | UBC13 polyUb | RAD52 inh | beta cell repl | RAD54 branch | PREPL confirm
CCCNC(=O)Nc1ccc2c(c1)OC[C@H](C)N(C(=O)CC)C[C@H](C)[C@@H](OC)CN(C)C2=O | / | / | / | . | / | / | /
Cc1nc2ccc([N+](=O)[O-])cc2c(=O)n1Cc1ccc(Br)cc1 | . | . | . | . | . | . | /
CCN(CC)CCn1c(=N)n(CC(O)c2ccc(OC)c(OC)c2)c2ccccc21 (stereo not given) | 44.3 | . | . | . | . | / | .
COc1cc(/C=N/N=C(N)N)ccc1OCc1ccccc1Cl | 49 | . | 54 | . | . | / | 48
COc1cccc(S(=O)(=O)Nc2ccc3c(c2)[C@H]2C[C@@H](CC(=O)NCc4ccc(Cl)cc4)O[C@H](CO)[C@H]2O3)c1 | / | / | / | . | / | . | /
COc1ccc(CNC(=S)Nc2ccc3nc(N4CCN(C)CC4)cc(C)c3c2)cc1 | . | . | . | . | . | . | /
COc1ccc(/C=C2/SC(=S)N(CC(=O)O)C2=O)cc1OCc1ccc(Cl)cc1 | 66 | . | . | . | . | . | 67
Cc1noc(C)c1NC(=O)N(C)C[C@H]1OCCCC[C@H](C)Oc2ccc(NC(=O)CCC(F)(F)F)cc2C(=O)N([C@@H](C)CO)C[C@@H]1C | / | / | / | . | / | . | /
CCCCn1c(CCc2ccccc2)nc2cc3[nH]c(=O)c(C(C)C)nc3cc21 | 43.5 | . | . | . | . | . | .
CCN(C(=O)CSc1nc(C)nc2sc3c(c12)CCC3)C1CCS(=O)(=O)C1 (stereo not given) | 54 | / | . | . | . | . | .
CCOc1cc(CNCCO)cc(Br)c1OCc1ccccc1Cl | . | . | . | / | . | . | /
COC(=O)c1ccccc1NC(=O)CSc1ccccc1 | . | . | . | / | . | . | /
Cc1ccc(S(=O)(=O)Nc2ccc3c(c2)C(=O)N(C)[C@@H]2CC[C@H](CC(=O)NCCc4ccncc4)O[C@@H]2CO3)cc1 | / | / | / | . | / | . | /
COCC(=O)N1[C@H](CO)[C@@H]2c3ccccc3N(C(=O)Nc3ccccc3F)C[C@@H]21 | / | / | / | . | / | . | /
CCCC#Cc1ccc2c(c1)O[C@H](CN(C)C(C)=O)[C@H](C)CN([C@@H](C)CO)S2(=O)=O | / | / | / | . | / | . | /
COc1cc(-c2nnc(-c3ccncc3)o2)ccc1OCc1ccccc1 | 44 | . | . | / | . | . | .
CNC[C@H](Cc1cccc2ccccc12)NC[C@H](CCSC)NCC1CCC(C(C)(C)C)CC1 (stereo not given in full) | 44 | / | 86 | / | . | / | .
C#CCOCCOCCOCCNc1nc(N2CCN(C(=O)[C@H](CC(N)=O)n3cc(C(N)[C@@H](C)CC)nn3)CC2)nc(N2CCN(C(=O)[C@H](CCCCN)n3cc([C@@H](N)CC(N)=O)nn3)CC2)n1 (stereo not given in full) | . | / | . | . | . | . | /
C[C@@H]1CN([C@@H](C)CO)C(=O)c2cc(C#Cc3cccc(F)c3)cnc2O[C@H]1CN(C)C(=O)c1ccccc1F | / | / | / | . | / | . | /
O=C(c1ccccc1)N1CCN(c2ccc(NCc3ccc4c(c3)OCO4)cc2)CC1 | 74 | . | . | . | . | . | 53
Cc1ccc(Sc2cnn(-c3ccccc3)c(=O)c2Cl)cc1 | 46.2 | . | . | / | . | . | .
CN(C)CC(=O)Nc1ccc2c(c1)[C@@H]1C[C@@H](CC(=O)NC3CCCCC3)O[C@H](CO)[C@@H]1O2 | / | / | / | . | / | . | /
CN(C)c1cc(NC(=O)CNC(C)(C)CC(C)(C)C)c2ccccc2n1 | . | . | . | . | . | / | /
C[C@H]1CCCCO[C@@H](CN(C)Cc2ccc(C(F)(F)F)cc2)[C@@H](C)CN([C@@H](C)CO)C(=O)c2cc(NC(=O)Cc3ccccc3)ccc2O1 | / | / | / | / | / | . | /
COc1ccc2c(C=Nc3c(C)n(C)n(-c4ccccc4)c3=O)c(O)n(Cc3ccco3)c(=O)c2c1 | 56 | . | . | / | . | . | .
SMILES | PREPL inh | FID counter | UBC13 polyUb | RAD52 inh | beta cell repl | RAD54 branch | PREPL confirm
C[C@H]1CCCCO[C@@H](CN(C)Cc2ccncc2)[C@@H](C)CN([C@@H](C)CO)C(=O)c2cc(NS(C)(=O)=O)ccc2O1 | / | / | / | . | / | . | /
C[C@@H]1CN([C@@H](C)CO)C(=O)c2c(c3ccccc3n2C)-c2ccccc2CO[C@@H]1CN(C)CC1CC1 | / | / | / | . | / | . | /
Cc1ccc(N(CC(=O)NCC2CCCO2)C(=O)CCC(=O)Nc2nccs2)cc1 (stereo not given) | 43 | . | . | . | . | . | .
N=C1/C(=C\c2ccc(OC(=O)c3ccccc3)cc2)C(=O)N=C2SC(N3CCOCC3)=NN12 | 61 | . | . | . | . | . | .
CC(C)c1nnc(NC(=O)CCC(=O)N2CCN(c3ccc(Cl)cc3)CC2)s1 | 43 | . | . | . | . | . | .
CC(C)[C@@H]1COCn2nncc2CC[C@H](Cc2ccccc2)C(=O)N1 | / | / | / | . | / | / | /
C[C@H](CO)N1C[C@H](C)[C@@H](CN(C)S(=O)(=O)c2ccc(F)cc2)Oc2ccc(NC(=O)Nc3ccc4c(c3)OCO4)cc2C1=O | 45 | / | . | . | . | . | 48
O=C(C[C@H]1CC[C@@H](NC(=O)CN2CCOCC2)[C@@H](CO)O1)NC1CCCCC1 | / | / | / | . | / | . | /
N=C1/C(=C\c2ccc(OC(=O)c3ccc(F)cc3)cc2)C(=O)N=C2SC(N3CCCC3)=NN12 | . | . | . | . | . | . | /
CCN1C(=O)[C@H]2[C@@H](c3ccc(-c4ccc(OC)cc4)cc3)N3CCC[C@@]3(C(=O)OC)[C@H]2C1=O | 47 | / | . | . | . | . | .
Cc1ccc(C(=O)Oc2ccc(/C=C3\C(=N)N4N=C(N5CCOCC5)SC4=NC3=O)cc2)cc1 | 62 | . | . | . | . | . | .
Cc1cccc(S(=O)(=O)N2[C@@H]3CNC[C@H]2C3c2ccc(-c3ccncc3)cc2)c1 (stereo not given in full) | / | / | / | . | / | / | /
CC(C)(C)c1cc(C(=O)N/N=C/c2ccc(-c3ccccc3[N+](=O)[O-])o2)n[nH]1 | 50 | . | . | . | . | . | .
O=C(Nc1ccc(Cl)cc1)N[C@@H]1CC[C@@H](CCn2cc(-c3ccccc3F)nn2)O[C@H]1CO | / | / | / | . | / | . | /
COc1ccccc1NC(=O)N1[C@@H]2CNC[C@H]1C2c1ccc(-c2ccccc2OC)cc1 (stereo not given in full) | / | / | / | . | / | / | /
COc1cccc(S(=O)(=O)Nc2ccc3c(c2)[C@@H]2C[C@@H](CC(=O)N[C@@H](C)c4ccccc4)O[C@H](CO)[C@@H]2O3)c1 | / | / | / | . | / | . | /
O=C(Nc1ccc(N2CCN(C(=O)c3ccccc3)CC2)cc1)c1cc2ccccc2o1 | 45 | . | . | / | . | . | .
CCN1CCN(c2cc(C)c3cc(NC(=O)CCC(=O)N4CCN(c5ccccc5OC)CC4)ccc3n2)CC1 | . | . | . | . | . | . | /
CC(C)=C1SC(N2CCN(c3ccc(Cl)cc3)CC2)=NC1=O | 49.5 | . | . | . | . | / | 47.5
C/C=C/c1cnc2c(c1)C(=O)N([C@@H](C)CO)C[C@H](C)[C@H](CN(C)S(=O)(=O)c1ccc(F)cc1)O2 | / | / | / | . | / | . | /
N#CCN(CC#N)C(=O)C1c2ccccc2Oc2ccccc21 | 75 | . | . | . | . | . | .
CCOC(=O)C1C(=O)NC(N2CCc3ccccc32)=NC1c1ccccc1 (stereo not given) | 44 | . | . | / | . | . | .
Cc1ccn2c(Nc3ccccc3)c(-c3ccccn3)nc2c1 | 66.7 | . | . | . | . | . | 63.1
N#CC1=C(Nc2ccccc2)SC=C(c2ccc(F)cc2)N=C1N1CCOCC1 | 51.7 | . | . | / | . | / | .

Screening data as filed in PubChem.
